Drawing on article PMC10726135, “HNF4α isoforms regulate the circadian balance between carbohydrate and lipid metabolism in the liver”, this text covers binding signal for 54 sequences.

Over roughly 18,000 sequences, “log2 normalized intensity” has its median near 0.36; the highest 2% begin near 7.3. The sample holds the highest values, similar sequences and a random draw of the others, so the mix is not that of the screen.

This experiment concerns the target T1, HNF4alpha8 (COS-7 nuclear extract) (Homo sapiens, UniProt P41235-5 1-452).
T1 sequence: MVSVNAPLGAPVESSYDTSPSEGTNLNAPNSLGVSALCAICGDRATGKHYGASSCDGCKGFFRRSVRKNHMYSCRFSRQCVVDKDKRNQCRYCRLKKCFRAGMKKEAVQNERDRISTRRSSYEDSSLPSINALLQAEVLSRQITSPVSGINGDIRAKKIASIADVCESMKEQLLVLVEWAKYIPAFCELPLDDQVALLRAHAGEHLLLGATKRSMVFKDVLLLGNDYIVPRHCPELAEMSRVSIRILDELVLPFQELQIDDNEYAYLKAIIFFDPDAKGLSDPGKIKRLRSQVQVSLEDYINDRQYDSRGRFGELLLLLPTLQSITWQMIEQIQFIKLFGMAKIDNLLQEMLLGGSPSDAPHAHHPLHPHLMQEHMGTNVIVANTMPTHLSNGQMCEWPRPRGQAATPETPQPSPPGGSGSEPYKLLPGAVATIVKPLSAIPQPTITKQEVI
The experiment in a line: protein-binding microarray; COS-7 nuclear extract on double-stranded Agilent 4x180k PBM; binding buffer, salt, pH and temperature not given in the material; high values mean tight binding. The note with it: chain copies: 2; label: 3' end of strand 1 on the slide; dsDNA, one strand shown. The method in brief:
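Binding signal was defined as the normalized, background-corrected gProcessedSignal reported by Agilent software. It came from nuclear extracts of COS-7 cells transiently transfected with a human HNF4α isoform expression vector, applied to a custom Agilent SurePrint G3 4x180k array. That array held ~44,000 test sequences in quadruplicate as double-stranded ~60-nt oligonucleotides, and bound HNF4α was imaged at 2-µm resolution on an Agilent G2565CA scanner.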
As to “ACCCATGTTTGCCCTTGATAAGAGCTGCTCGCCTAGGGAGATTAGAGTATCGGTCGA”, the binding signal worked out at 0.685 log2 normalized intensity.

Regarding “TCCTAGACCTTTGACCTTTATACCTGTACGGCCTAGGGAGATTAGAGTATCGGTCGA”, the binding signal turned out to be 6.76 log2 normalized intensity.

For the sequence “CTTTAGCACCTTCATCCAAAGATGACCTTTGCCTAGGGAGATTAGAGTATCGGTCGA”, the binding signal came out at 8.24 log2 normalized intensity.

Turning to “TCAGGGGTCAATGTGCACATTCGAAGTTTTGCCTAGGGAGATTAGAGTATCGGTCGA”, the binding signal was found to be 4.86 log2 normalized intensity.

“AGTGAGCCAAGGTACCCTGGCTTGTAATTCGCCTAGGGAGATTAGAGTATCGGTCGA”: the binding signal was -0.844 log2 normalized intensity.

Turning to “TCAGTTTCATTGCACTTTGCCCTCTCTTCAGCCTAGGGAGATTAGAGTATCGGTCGA”, the binding signal is 7.35 log2 normalized intensity.

In the case of “TTGCTTAAGCATAGCAAAAGTGACCTTTGCGCCTAGGGAGATTAGAGTATCGGTCGA”, the binding signal was determined as 9.23 log2 normalized intensity.

As to “CTCCCAAATCTTCTTTAAGCTATGTGGTGGGCCTAGGGAGATTAGAGTATCGGTCGA”, the binding signal is 0.933 log2 normalized intensity.

“TCCAGATCAAGGATTTTTTCTTGGACTTTGGCCTAGGGAGATTAGAGTATCGGTCGA”: the binding signal is 5.67 log2 normalized intensity.

For “ATAGACTGTCCCTCAGTGTGGGACTTTGGTGCCTAGGGAGATTAGAGTATCGGTCGA”, the binding signal was found to be 3.52 log2 normalized intensity.

Consider “GTCTGTTGACCTTTGGCCAAGGGCAGTGTTGCCTAGGGAGATTAGAGTATCGGTCGA”, for which the binding signal is 7.73 log2 normalized intensity.

As for “CAGGGGTCATCAGATAGATGGTCAGTGAACGCCTAGGGAGATTAGAGTATCGGTCGA”, the binding signal came out at 1.88 log2 normalized intensity.

With “GGGCAAATCTGAGGTCAAAGCTGTCAGAGAGCCTAGGGAGATTAGAGTATCGGTCGA”, the binding signal turned out to be -0.316 log2 normalized intensity.

For the sequence “TGTTTGCACTGAGGAATGGAAGGACCTTGGGCCTAGGGAGATTAGAGTATCGGTCGA”, the binding signal amounted to 2.07 log2 normalized intensity.

In the case of “GTAGGGCAGAGGCCAGTTTGATCACAAGACGCCTAGGGAGATTAGAGTATCGGTCGA”, the binding signal was found to be -0.285 log2 normalized intensity.

Regarding “ACTGCTTACCCTGCAGTGTGACCTTTGCCTGCCTAGGGAGATTAGAGTATCGGTCGA”, the binding signal worked out at 8.52 log2 normalized intensity.

For “TTTAGGCAGTTTTTGATCAAGGAGGACTTTGCCTAGGGAGATTAGAGTATCGGTCGA”, the binding signal came out at 4.55 log2 normalized intensity.

For “TCCCTTTGATATTTATCAAGATGAACTTTGGCCTAGGGAGATTAGAGTATCGGTCGA”, the binding signal turned out to be 5.51 log2 normalized intensity.

As for “AAGCTTCACAAAGGGCTGAGGTTAAAGTCCGCCTAGGGAGATTAGAGTATCGGTCGA”, the binding signal amounted to 7.44 log2 normalized intensity.

“AGATTTGAATATGTACATGGACTTTGAACCGCCTAGGGAGATTAGAGTATCGGTCGA”: the binding signal worked out at 10.6 log2 normalized intensity.

For the sequence “TGTTTGCCTCTCAGCTCATTCAAAGTCCAAGCCTAGGGAGATTAGAGTATCGGTCGA”, the binding signal was 4.2 log2 normalized intensity.

Consider “GAACAGTCCTACAAATGATCAAAGGTTGGTGCCTAGGGAGATTAGAGTATCGGTCGA”, for which the binding signal amounted to 3.74 log2 normalized intensity.

Consider “GACCTTCAGATGCAGTCCAGAAGGTCAGGAGCCTAGGGAGATTAGAGTATCGGTCGA”, for which the binding signal is 4.19 log2 normalized intensity.

With “GCCCCAGCTCGCTCAGCTGGTTGCCCCTTTGCCTAGGGAGATTAGAGTATCGGTCGA”, the binding signal was 4.47 log2 normalized intensity.

On to “GGCAGGCTTCGAAAAATGGGTCTGGGATGTGCCTAGGGAGATTAGAGTATCGGTCGA”, for which the binding signal amounted to 0.36 log2 normalized intensity.

For the sequence “TCAGAAACAGGAATTCAAAGGTGCAAAGGTGCCTAGGGAGATTAGAGTATCGGTCGA”, the binding signal amounted to 2.84 log2 normalized intensity.

As to “CGGACTTTGTCCTTTGATTTTTTAAAGTAAGCCTAGGGAGATTAGAGTATCGGTCGA”, the binding signal was 5.37 log2 normalized intensity.

As for “AGATGGGGTGAACTTTGGACCACATATAGAGCCTAGGGAGATTAGAGTATCGGTCGA”, the binding signal was determined as 7.98 log2 normalized intensity.

As to “GGATAATGTGCCCTTTGTACCTGGGGCAAAGCCTAGGGAGATTAGAGTATCGGTCGA”, the binding signal worked out at 5.83 log2 normalized intensity.

For “TACATTGAACTTTGAACACCTCTTCTTTCTGCCTAGGGAGATTAGAGTATCGGTCGA”, the binding signal stood at 5.51 log2 normalized intensity.

Turning to “CTTTGGACTTTTGAACTAAGGCTGGAATGAGCCTAGGGAGATTAGAGTATCGGTCGA”, the binding signal came out at 3.69 log2 normalized intensity.

Take “GCAGAAGGTGTTTCAGATGGACCAAAGGTCGCCTAGGGAGATTAGAGTATCGGTCGA”: the binding signal was 6.13 log2 normalized intensity.

For “CTGATGAATAGAAAGAGGTCAATGTACTTAGCCTAGGGAGATTAGAGTATCGGTCGA”, the binding signal worked out at 2.94 log2 normalized intensity.

Take “CCCCACTGTAGTAAGGGAGTGTGGGGTGGTGCCTAGGGAGATTAGAGTATCGGTCGA”: the binding signal stood at -0.92 log2 normalized intensity.

In the case of “CTGTCACACTTGCCCTTTGCCCTCACTGGTGCCTAGGGAGATTAGAGTATCGGTCGA”, the binding signal was determined as 7.78 log2 normalized intensity.

As to “CAACCCATCCAACTCCTTGAGAAGTACAACGCCTAGGGAGATTAGAGTATCGGTCGA”, the binding signal is -0.809 log2 normalized intensity.

For the sequence “TTTTCCTTTGTTGGTTTTGCCCGAGGTCTGGCCTAGGGAGATTAGAGTATCGGTCGA”, the binding signal was 1.89 log2 normalized intensity.

For the sequence “GTGCTGGTACATAGCAGGGGTTAGGTAAACGCCTAGGGAGATTAGAGTATCGGTCGA”, the binding signal came to -0.36 log2 normalized intensity.

Take “CCTTGGGTCTGTAATCTCACAACTCAGAAGGCCTAGGGAGATTAGAGTATCGGTCGA”: the binding signal was -0.129 log2 normalized intensity.

With “TATCAGTGTTGACCTCTGGACCTCATCTTCGCCTAGGGAGATTAGAGTATCGGTCGA”, the binding signal was determined as 6.23 log2 normalized intensity.

Regarding “TAGCCTTATCTCAGATGAGACTTTGGACTTGCCTAGGGAGATTAGAGTATCGGTCGA”, the binding signal was determined as 8.64 log2 normalized intensity.

Turning to “CATTGACTTTGCCTTTTGGCTAAAGTCCAAGCCTAGGGAGATTAGAGTATCGGTCGA”, the binding signal was determined as 4.75 log2 normalized intensity.

Take “GGACTTCTCTGCCCTCTTCCCTCTACCTCTGCCTAGGGAGATTAGAGTATCGGTCGA”: the binding signal is 1.97 log2 normalized intensity.

Turning to “TATATTCAACCCCCACTTCCTGACTTGGCCGCCTAGGGAGATTAGAGTATCGGTCGA”, the binding signal worked out at 3.85 log2 normalized intensity.

As to “AAGACTTTGGACTTTGGACCTGAGGCTTTTGCCTAGGGAGATTAGAGTATCGGTCGA”, the binding signal was determined as 10.3 log2 normalized intensity.

On to “AGTCCAAAGGTCTGAGAACCAAGAGAGCCAGCCTAGGGAGATTAGAGTATCGGTCGA”, for which the binding signal was determined as 1.62 log2 normalized intensity.

On to “ACCTTTGCCTTCTTGACATCTCTCTCTGCAGCCTAGGGAGATTAGAGTATCGGTCGA”, for which the binding signal was -0.0607 log2 normalized intensity.

“GAGGCTTTGAGTCATTGAGGCTTTGCCTTAGCCTAGGGAGATTAGAGTATCGGTCGA”: the binding signal amounted to -0.699 log2 normalized intensity.

In the case of “TCTTTCAAGATAACAAGGCAAACTTTATCAGCCTAGGGAGATTAGAGTATCGGTCGA”, the binding signal was -0.554 log2 normalized intensity.

As to “TGCTCTCAGCACACTCTGGTACCATGGATGGCCTAGGGAGATTAGAGTATCGGTCGA”, the binding signal worked out at 0.953 log2 normalized intensity.

As to “AGCTACTAGCAAATCTGCCCAACCTTTGCCGCCTAGGGAGATTAGAGTATCGGTCGA”, the binding signal was found to be 2.1 log2 normalized intensity.

In the case of “TGGGTGGGGGAAGTGTGGTCAAGGGTCAGTGCCTAGGGAGATTAGAGTATCGGTCGA”, the binding signal came to 4.76 log2 normalized intensity.

In the case of “TTAACCTCTATTGACCTTCTTATTTGGAGAGCCTAGGGAGATTAGAGTATCGGTCGA”, the binding signal turned out to be 2.41 log2 normalized intensity.

Take “AGTCAATCCCGTGGACTTTGCCTGCCCATCGCCTAGGGAGATTAGAGTATCGGTCGA”: the binding signal amounted to 5.08 log2 normalized intensity.
